The text below walks through data of PubChem BioAssay (Tox21).

Results filed as inconclusive are left out. Activity calls are given as the source filed them. The call rests on the fitted dose curve; in most records, active means well fitted cell-killing curve with a large enough effect in the repeat runs; inconclusive means weak or mixed curves; inactive means no such curve, though single readings can be large or run the other way.

A short description of this test: qHTS assay to identify small molecule agonists of the peroxisome proliferator-activated receptor delta (PPARd) signaling pathway - cell viability counter screen (AID 743211). Further: nearly all actives have a fitted effect of over 55% in size. As to conditions: PPARd-bla HEK293H viability, CellTiter-Glo luminescence, 17 h; series mostly up to 62.6 µM. The text has this: U.S. Tox21 Program National Center for Advancing Translational Sciences [NCATS] NIH Chemical Genomics Center [NCGC] U.S. Environmental Protection Agency [EPA] National Institutes of Environmental Health Sciences [NIEHS] National Toxicology Program [NTP] U.S. Food and Drug Administration [FDA] Tox21 Assay Overview: The peroxisome proliferator-activated receptors (PPARs) are lipid-activated transcription factors of the nuclear receptor superfamily with three distinct subtypes namely PPAR alpha, PPAR delta (PPARd) and PPAR gamma. All these subtypes heterodimerizes with Retinoid X receptor (RXR) and have different physiological functions. […] To identify the compounds that activate PPAR-delta signaling, GeneBLAzer PPAR delta UAS-bla HEK293H cell line (Invitrogen, Carlsbad, CA, USA) containing a beta-lactamase reporter gene under the control of an Upstream Activator Sequence (UAS) was used to screen the Tox21 compound library. The cytotoxicity of the Tox21 compound library against the PPARd-bla cell line was tested in parallel by measuring the cell viability using CellTiter-Glo assay (Promega, Madison, WI) in the same wells.
Tox21 Assay Protocol Summary: PPARd-bla cells were dispensed at 3000 cells/6uL/well in 1536-well black wall/clear bottom plates using a Multidrop Combi (Thermo Fisher Scientific, Waltham, MA) dispenser. After the assay plates were incubated at 37 C and 5% CO2 for 5 h, 23 nL of compounds dissolved in DMSO, positive controls or DMSO only was transferred to the assay plate by a Pintool station (Kalypsys, San Diego, CA). The assay plates were incubated at 37C for 17 h. After 1 uL of LiveBLAzerTM B/G FRET substrate was added using a Bioraptr Flying Reagent Dispenser (FRD) workstation (Beckman Coulter, Indianapolis, IN, USA), the plates were incubated at room temperature for 2 h, and fluorescence intensity was measured by an Envision plate reader (PerkinElmer, Shelton, CT). For cell viability readout that measures cytotoxicity, 3 ul/well of CellTiter-Glo reagent was added into the assay plates using a Bioraptr FRD. After 30 min incubation at room temperature, the luminescence intensity in the plates was measured using a ViewLux plate reader (PerkinElmer).
Regarding `Cc1ccc(C)c([N+](=O)[O-])c1`, the compound was called inactive.
Turning to `O=C(Cl)c1ccccc1[N+](=O)[O-]`, the result was inactive.
Consider `CC(=O)C(C)O` (stereo not given), for which the compound was classed as inactive.
To `C/C=C(\C)C(C)=O` belongs “inactive”.
As for `CC(C)C1OCCN1CCOC(=O)NCCCCCCNC(=O)OCCN1CCOC1C(C)C` (stereo not given), the entry is “inactive”; as for `N#CCC(=O)NN`, “inactive”.
Take `CCO[Si](CC)(OCC)OCC`: the compound was classed as inactive.
To `C[Si]1(C)O[Si](C)(C)O[Si](C)(C)O[Si](C)(C)O[Si](C)(C)O1` belongs “inactive”.
To `C=Cc1ccc(C(C)(C)C)cc1` belongs “inactive”; to `COc1c2occc2c(OC)c2c(=O)cc(C)oc12`, “inactive”; to `C/C(CC(C)C)=N\O`, “inactive”.
On to `CCCCOC(=O)C(C)O` (stereo not given), for which the outcome was inactive.
Regarding `CCC(=O)Oc1ccc2c(c1)CC[C@@H]1[C@@H]2CC[C@@]2(C)[C@H]1C[C@@H](OC(=O)CC)[C@@H]2OC(=O)CC`, the call was inactive.
As for `O=C1OCCO1`, the entry is “inactive”; as for `Cc1ccc2c(c1)C(=O)c1ccccc1C2=O`, “inactive”.
To `O=C1CCCCO1` belongs “inactive”; to `CC(C)(C)NC[C@H](O)COc1cccc2c1CCCC2=O`, “inactive”.
Take `CC1(C)[C@H]2CC[C@](C)(C2)[C@H]1O`: the compound was classed as inactive.
As for `CC(S)C(C)S` (stereo not given), the entry is “inactive”; as for `CC(C)OC(=O)OCOP(=O)(CO[C@H](C)Cn1cnc2c(N)ncnc21)OCOC(=O)OC(C)C`, “inactive”.
Take `COC(=O)CCCCC(CCSS/C(CCO)=C(\C)N(C=O)Cc1cnc(C)nc1N)SC(C)=O` (stereo not given): the outcome was inactive.
To `CCCc1ccc(O)cc1` belongs “inactive”; to `CC(=O)OC(C)=O`, “inactive”; to `COC(=O)c1cc(Cl)cc(Cl)c1`, “inactive”.
Turning to `CC(=O)CCc1ccc(OC(C)=O)cc1`, the outcome was inactive.
Consider `CC(C)CO`, for which the call was inactive.
On to `CC(=O)O[C@@H]1CC2CCC1(C)C2(C)C` (stereo not given in full), for which the compound was classed as inactive.
Regarding `O=C[O][Al]([O]C=O)[O]C=O`, the call was inactive.
As for `O/N=C/C=N/O`, the entry is “inactive”.
To `CCC(=O)c1c(O)cc(O)cc1O` belongs “inactive”.
For `C=CCCCCCCCC`, the compound was called inactive.
To `CC(C)NCC(O)c1ccc2ccccc2c1` (stereo not given) belongs “inactive”; to `COC(=O)CCCCC(=O)O`, “inactive”; to `N#Cc1cscn1`, “inactive”.
To `CCCC(=O)OC/C=C(\C)CCC=C(C)C` belongs “inactive”; to `CCCCC1CCC(O)CC1` (stereo not given), “inactive”; to `CC1CC(=O)CC(C)(C)C1` (stereo not given), “inactive”.
On to `Cc1ccccc1C(N)=O`, for which the call was inactive.
As to `CCC/C=C(\C=O)CC`, the call was inactive.
As for `C/C=C(\C)C(=O)OCCc1ccccc1`, the entry is “inactive”.
